Compound activity from PubChem BioAssay.
HTR5A ag: HTR5A agonism, opioid heterodimer counter-screen; actives 0.61% (n = 340,000); P47898; AID 504692; HTR5A agonist assay, luminescence, cell-based; activation, % at 9.3 µM; in the data active means activation mostly above about 9.5%, no sharp cut-off; inactive means mostly below about 7.6%;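 further: 0% = cells with vehicle only and 100% = reference agonist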
Target sequence (P47898 whole entry, looked up): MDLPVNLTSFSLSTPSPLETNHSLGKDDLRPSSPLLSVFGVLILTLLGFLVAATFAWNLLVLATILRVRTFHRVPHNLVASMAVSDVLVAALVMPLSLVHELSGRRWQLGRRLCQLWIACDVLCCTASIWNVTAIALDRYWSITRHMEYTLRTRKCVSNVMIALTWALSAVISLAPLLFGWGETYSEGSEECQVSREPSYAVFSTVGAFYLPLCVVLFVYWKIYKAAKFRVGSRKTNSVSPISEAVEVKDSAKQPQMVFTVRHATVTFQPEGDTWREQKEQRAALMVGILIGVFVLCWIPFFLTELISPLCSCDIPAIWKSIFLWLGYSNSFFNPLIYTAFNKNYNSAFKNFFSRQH
MOR-DOR ag: OPRM1-OPRD1 heterodimerization agonism | P35372+P41143 | actives 0.3% (n = 340,000) | cells, luminescence | AID 504326 | activation, % at 9.3 µM; in the data active means activation above about 18%;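 further: 0% = vehicle-treated cells and 100% = reference agonist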
MOR-DOR inv ag-1: mu-delta opioid heterodimer inverse agonism | cell-based MOR-DOR heterodimer luminescence | inhibition, % at 9.3 µM | actives 0.21% (n = 340,000) | AID 504357; in the data active means inhibition above about 22%, passing the limit was not always enough;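 further: 0% = cells with DMSO and 100% = wells without cells with DMSO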
HTR5A inv ctr: HTR5A inverse agonism, opioid heterodimer counter-screen. actives 0.083% (n = 340,000). P47898. inhibition, % at 9.3 µM. HTR5A cell line, luminescence; in the data active means inhibition mostly above about 23%, no sharp cut-off; inactive means mostly below about 18%;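 further: 0% = cells with DMSO and 100% = no-cell wells with DMSO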
OPRM1-D1 ag cf: OPRM1-OPRD1 heterodimer agonism, confirmation. shares compounds with MOR-DOR ag. cells, MOR-DOR heterodimerization, luminescence complementation. activation, % at 9.3 µM. actives 45% (n = 830); in the data active means activation above about 18%;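 further: 0% = vehicle-treated cells and 100% = reference agonist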
HTR5A ag counter: HTR5A agonism, opioid heterodimer counter-screen; activation, % at 9.3 µM; shares compounds with MOR-DOR ag; actives 8% (n = 830); HTR5A agonist counterscreen, cell luminescence; in the data active means activation above about 17%;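 further: 0% = vehicle-treated cells and 100% = reference agonist response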
OPRM1-D1 inv cf: OPRM1-OPRD1 heterodimer inverse agonism, confirmation; cells expressing OPRM1/OPRD1 heterodimer, luminescence; AID 504900; actives 20% (n = 580); shares compounds with MOR-DOR inv ag-1; inhibition, % at 9.3 µM; in the data active means inhibition above about 32%;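 further: 0% = cells with DMSO and 100% = wells lacking cells with DMSO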
HTR5A inv count: HTR5A inverse agonism, opioid heterodimer counter-screen. shares compounds with MOR-DOR inv ag-1. HTR5A-expressing cells, luminescence. inhibition, % at 9.3 µM. 580 tested, under 10 active. AID 504914;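 further: 0% = cells with DMSO and 100% = no-cell wells with DMSO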
MOR-DOR inv ag-2: opioid heterodimer inverse agonism, HTR5A counter-screen; 190 tested, under 10 active; U2OS counter-screen cells, complementation luminescence; shares compounds with HTR5A inv ctr; inhibition, % at 9.3 µM;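 further: 0% = cells with DMSO and 100% = wells without cells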
HTR5A inv conf: HTR5A (human) inverse agonism, confirmation; HTR5A-expressing cells, luminescence; shares compounds with HTR5A inv ctr; 190 tested, under 10 active; AID 504916; inhibition, % at 9.3 µM;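 further: 0% = cells with DMSO and 100% = no cells with DMSO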
Active calls of the source: *; i = inactive; nt = no result shown. This is a sample that favours compounds with a hit; in the whole collection about 1.1% have one here. Unless noted, how the calls were made is not given here.

SMILES	HTR5A ag	MOR-DOR ag	MOR-DOR inv ag-1	HTR5A inv ctr	OPRM1-D1 ag cf	HTR5A ag counter	OPRM1-D1 inv cf	HTR5A inv count	others
COc1ccc(C(=O)Cc2nnc(C)s2)c(OC)c1	-6	-12	78*	19	nt	nt	37*	9
COCC(=O)OC1CCn2c1nc1c2C(=O)C(C)=C(NC(C)=O)C1=O (stereo unspecified)	6	23*	-111	-22	-2	-4	nt	nt
CN(C)S(=O)(=O)c1cccc(COC(=O)c2ccc3c(c2)OCO3)c1	0	0	-2	22	nt	nt	nt	nt
COc1ccc(-c2nn(-c3ccccc3)cc2CNCc2cccnc2)c(F)c1	-3	21*	-97	7	-2	-1	nt	nt
CCOC(=O)c1cc2sc(C)cc2n1CC(=O)N1CCOCC1	-4	0	-1	9	nt	nt	nt	nt
CCN(CC)CCN(C(=O)CCS(=O)(=O)c1ccccc1)c1nc2cc(C)cc(C)c2s1	0	0	0	3	nt	nt	nt	nt
OC(c1cc(C(F)(F)F)nc2c(Cl)cc(Cl)cc12)C1CCCCN1 (stereo unspecified)	12*	31*	-139	-42	1	3	nt	nt
CCOC(=O)C1(CCCc2ccccc2)CCN(Cc2cnc(C)s2)CC1	-1	106*	i	3	1	3	nt	nt
O=C(O)CC(NC(=O)C(c1ccccc1)c1ccccc1)c1ccc(F)cc1 (stereo unspecified)	-4	-3	16	10	nt	nt	nt	nt
CCOC(=O)C1(CCOc2ccccc2)CCN(Cc2ccc(O)c(Cl)c2)CC1	-6	7	-36	22	nt	nt	nt	nt
OC(c1cc(-c2ccc(Cl)cc2)nc2ccccc12)C1CCCCN1 (stereo unspecified)	-2	6	-28	7	nt	nt	nt	nt
Cc1ccc(C(=O)c2c(C)oc3c2C(=O)C(=O)c2ccccc2-3)cc1	14*	34*	-170	-30	1	-2	nt	nt
CC(=O)c1cccc(NC(=O)CSc2nc(=O)n(CCN3CCOCC3)c3c2CCCC3)c1	-2	-4	19	5	nt	nt	nt	nt
CCC(=O)c1ccc(N2CCN(S(=O)(=O)c3ccccc3)CC2)c(F)c1	-1	21*	-104	4	3	8	nt	nt
Cc1ccc(C(=O)Nc2cccc(S(=O)(=O)N3CCCCC3)c2)cc1S(=O)(=O)N1CCOCC1	4	-1	3	-13	nt	nt	nt	nt
Cc1cc(C)nc(NNS(=O)(=O)c2ccc(Cl)cc2)n1	-3	-10	45*	13	nt	nt	19	7
Cc1ccc(NC(=O)COC(=O)C2(c3ccc(Cl)cc3)CCCC2)cc1	11	16	-72	-37	nt	nt	nt	nt
CC1(C)CC(=O)C2=C(C1)Nc1ccccc1NC2c1cc(Cl)ccc1O (stereo unspecified)	2	-8	42*	-5	nt	nt	-428	-12
COc1cc(/C=C/C(=O)c2ccc(C)c([N+](=O)[O-])c2)cc(OC)c1O	-6	-4	20*	19	nt	nt	-9	17
Cc1cc(C)nc(NNS(=O)(=O)c2ccc(F)c(Cl)c2)n1	-5	-8	44*	12	nt	nt	62*	-5
CC/C(C)=N\N=C\c1c(O)n(CC)c2cc(C3=NNC(=O)CC3)ccc12	-5	-7	31*	21	nt	nt	50*	15
CCOC(=O)C(NCc1ccc2c(c1)OCO2)(NC(=O)c1ccccc1)C(F)(F)F (stereo unspecified)	7	-1	8	32	nt	nt	nt	nt
Fc1ccccc1COc1ccc(Br)cc1CNCc1cccnc1	-3	0	1	11	nt	nt	nt	nt
Cn1c(=O)c2[nH]c(CCCCCCCc3nc4ccccc4[nH]3)nc2n(C)c1=O	1	0	2	-3	nt	nt	nt	nt
O=C(COC(=O)CNC(=O)c1sc2ccccc2c1Cl)NC1CCS(=O)(=O)C1 (stereo unspecified)	-3	-1	10	-1	nt	nt	nt	nt
SMILES	HTR5A ag	MOR-DOR ag	MOR-DOR inv ag-1	HTR5A inv ctr	OPRM1-D1 ag cf	HTR5A ag counter	OPRM1-D1 inv cf	HTR5A inv count	others
COc1ccc(/C=N/n2c(-c3ccco3)nc3ccccc3c2=O)cc1	1	41*	-240	-23	-5	-4	nt	nt
CCN(CC)c1ccc(C(=C2C=CC(=[N+](CC)CC)C=C2)c2ccc(N(CC)CC)cc2)cc1	-20	108*	-431	50*	4	33*	nt	nt	MOR-DOR inv ag-2=-58;HTR5A inv conf=-122
NNC(=O)c1[nH]c(-c2ccccc2)cc1-c1ccccc1	-5	0	-2	-17	nt	nt	nt	nt
Cc1ccccc1OCCCN1C(=O)C(=O)c2cccc(C)c21	3	-10	50*	-8	nt	nt	i	-2
O=C(COC(=O)c1cc2ccccc2oc1=O)c1cccc([N+](=O)[O-])c1	-2	-9	47*	13	nt	nt	46*	19
Cc1nc(-n2[nH]c3c(c2=O)CCCC3)[nH]c(=O)c1Cc1ccccc1	-6	-6	37*	28	nt	nt	7	5
Cn1c(=N)n(CC(=O)c2ccc(Br)cc2)c2ccccc21	0	34*	-180	22	25*	0	nt	nt
CCOC(=O)[C@@H]1[C@H]2COc3cc(OC)ccc3[C@@H]2N2C(=O)N(c3ccc(Cl)cc3)C(=O)[C@]12C	1	-1	6	-3	nt	nt	nt	nt
O=C1C2=C(c3ccccc31)[N+](=O)C1CCCCC1N2[O-] (stereo unspecified)	2	-13	56*	17	nt	nt	3	2
CCN(CC)CC(C)(C)C(=O)/C=C/c1ccc(/C=C/C(=O)C(C)(C)CN(CC)CC)cc1	-1	-9	43*	6	nt	nt	-2	24
COc1ccc(NC(=O)CSc2n[nH]c(-c3ccccn3)n2)cc1	1	-3	16	-2	nt	nt	nt	nt
CCN(CC)CCCN(C(=O)c1ccc(Br)cc1)c1nc(-c2ccc(OC)cc2)cs1	2	7	-36	5	nt	nt	nt	nt
O=C(OCC(=O)c1ccc(Cl)cc1Cl)c1ccccn1	1	-12	50*	-4	nt	nt	i	-71
CCN(CC)CCn1c2ccccc2c(=O)c2c(O)ccc(O)c21	1	19*	-100	-2	9	0	nt	nt
COc1ccc(S(=O)(=O)NNc2nc(C)cc(C)n2)cc1Br	0	-6	31*	1	nt	nt	-2	-8
COc1ccc(-n2c(N)c(C(=O)NCc3ccco3)sc2=S)cc1	5	-3	16	-23	nt	nt	nt	nt
O=C(Cc1ccc(F)cc1)OCC(=O)c1cc2ccccc2o1	-6	-8	48*	10	nt	nt	-116	-12
Cc1cc(Cl)cc(Cl)c1OCCN1CCCC1	3	-1	6	-9	nt	nt	nt	nt
Cc1ccccc1NC(=O)Cc1nc(COC(=O)C(C)C)cs1	2	-2	12	8	nt	nt	nt	nt
Cc1cc(C)n(C(=O)/C(C#N)=N\Nc2ccccc2[N+](=O)[O-])n1	8	1	-6	-1	nt	nt	nt	nt
O=C(C1=C(Nc2ccccc2)c2ccccc2S(=O)(=O)N1)c1ccccc1	-3	-6	32*	7	nt	nt	19	14
Cc1ccc(C(=O)COC(=O)CNC(=O)c2ccc(Br)o2)cc1[N+](=O)[O-]	-5	-11	54*	23	nt	nt	-64	5
